Mtb UGM inh: M. tuberculosis UGM enzyme inhibitors, primary screen, biochemical, fluorescence polarization, single point | inhibition, % at 10 µM | purified UGM, fluorescence polarization probe displacement | hit rate 0.06% among 320,000 | AID 504406, 2011; in the data active = inhibition above about 10%, passing the limit was not always enough
Rv3671c protease: Rv3671c serine protease inhibitors, primary screen, biochemical, fluorescence polarization, M. tuberculosis H37Rv. P9WHR9. inhibition, % at 5.96 µM. hit rate 0.048% among 320,000; in the data active = inhibition above about 38%;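 also: extracellular domain of Rv3671c used as enzyme; 0% = enzyme with DMSO and 100% = no enzyme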
Target sequence (P9WHR9 whole entry, looked up, the tested form may be a part): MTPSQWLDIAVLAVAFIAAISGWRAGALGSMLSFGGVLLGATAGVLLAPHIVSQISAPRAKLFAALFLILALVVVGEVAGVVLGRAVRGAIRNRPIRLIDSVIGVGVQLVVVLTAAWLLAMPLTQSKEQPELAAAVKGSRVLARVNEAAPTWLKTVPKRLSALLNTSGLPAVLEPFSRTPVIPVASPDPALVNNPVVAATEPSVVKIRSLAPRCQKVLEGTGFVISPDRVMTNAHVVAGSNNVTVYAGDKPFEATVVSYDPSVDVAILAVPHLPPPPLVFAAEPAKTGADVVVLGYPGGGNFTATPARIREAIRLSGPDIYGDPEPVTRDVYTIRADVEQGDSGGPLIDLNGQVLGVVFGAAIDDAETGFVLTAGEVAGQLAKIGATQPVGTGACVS
FBA Mtb inh: Mtb FBA enzyme inhibitors, primary screen, biochemical, fluorescence, strain H37Rv. Fructose-bisphosphate aldolase (Mycobacterium tuberculosis (strain ATCC 25618 / H37Rv)), …. purified M. tuberculosis FBA, fluorescence read-out. inhibition, % at 1 µM. hit rate 2.3% among 360,000;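 also: 0% = vehicle and 100% = reference inhibitor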
GDH-TPI counter-1: GDH-TPI coupling enzyme inhibitors, primary screen, artefact control for M. tuberculosis FBA inhibitor project, biochemical, absorbance, full deck; hit rate 1.2% among 360,000; GDH-TPI coupled enzyme counterscreen, NADH absorbance; inhibition, % at 4.8 µM; in the data active = inhibition above about 30%;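 also: 0% = DMSO wells and 100% = wells lacking the enzyme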
Mtb FBA confirm: M. tuberculosis aldolase blockers, biochemical, fluorescence, strain H37Rv, confirmation. purified M. tuberculosis FBA, fluorescence read-out. inhibition, % at 1 µM. hit rate 78% among 5,600. shares compounds with FBA Mtb inh;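 also: 0% = vehicle wells and 100% = reference inhibitor wells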
GDH-TPI counter-2: GDH-TPI coupling enzyme inhibitors, artefact control for M. tuberculosis FBA inhibitor project, biochemical, fluorescence, high throughput; inhibition, % at 1 µM; shares compounds with FBA Mtb inh; hit rate 81% among 5,600; GDH-TPI coupled enzyme counterscreen; in the data active = inhibition above about 10%
Numbers without * were called inactive; . = no result shown; + = active, no number; ! = a repeat was not active. Compounds with a hit are over-represented: about 3.5% of the library has one in this group of screens. Rule as the data show it, unless noted: active = inhibition above about 27%; inactive = the rest.

SMILES	Mtb UGM inh	Rv3671c protease	FBA Mtb inh	GDH-TPI counter-1	Mtb FBA confirm	GDH-TPI counter-2
CC(=O)Nc1cnc(/C=C\CCCO)cn1	.	.	32*	14	1	-4
O=c1oc2ccccc2cc1-c1cn2ccccc2n1	-2	-6	4	30	.	.
COc1cc(/C(C)=N/NC(=O)c2nnn(-c3nonc3N)c2-c2cccs2)ccc1O	0	-3	3	28	.	.
Cc1onc(-c2ccccc2)c1-c1nc2cc(Cl)ccc2c(=O)o1	3	-6	3	-6	.	.
COc1ccc(/C=C2\SC(=S)N(CCC(=O)N3CCCCC3CCO)C2=O)cc1 (configuration not stated)	3	-13	-4	2	.	.
CCN(CC)C(=O)[C@H]1C[C@H](CC(=O)NCc2ccco2)C(=O)N2CCc3c([nH]c4cc(-c5ccco5)ccc34)[C@]12C	.	.	27	-5	.	.
COc1ccc(/C=C(\NC(=O)c2cccs2)C(=O)NC(C)(C)C)cc1OC	1	5	-2	9	.	.
COc1ccc2oc(C(=O)OCC(=O)NC(C)c3ccccc3)c(C)c2c1 (configuration not stated)	2	-5	39*	-1	127*	85*
Nc1ncc(-c2ccc(F)cc2)nc1N1CCN(CCO)CC1	.	.	47*	16	123*	89*
Cc1nc(SCC(=O)Nc2ccccc2Cl)c2c(C)c(C)sc2n1	-1	-9	1	13	.	.
Cc1ccc(OC/C(=N\O)C(C)(C)C)c([N+](=O)[O-])c1	-1	-9	4	14	.	.
N#C/C(=C\c1ccc(O)cc1)C(=O)N1CCCC1	0	1	0	16	.	.
CNC(=O)c1cc2cc(OC)ccc2n1CCN(C)C	-1	2	29*	0	110*	74*
COc1ccc(NC(=O)CCCn2cnc3ccccc3c2=O)cc1	0	-5	1	3	.	.
Cc1ccc2[nH]c(C(=O)N3CCN(C(c4ccccc4)c4ccccc4)CC3)cc2c1	2	-1	5	8	.	.
Cc1c(OC(C)C(=O)NCCCN2CCOCC2)ccc2c3c(c(=O)oc12)CCCC3 (configuration not stated)	3	-5	27*	0	48*	38*
COCCn1c(=N)c(S(=O)(=O)c2ccc(F)cc2)cc2c(=O)n3ccccc3nc21	0	-7	34*	9	52*	41*
O=C(O)CSc1cccc2cccnc12	-1	-5	27*!	-1	8	10*
Cc1ccc(NC(=O)c2ccc3snnc3c2)cc1C	1	-9	-2	3	.	.
COc1ccc2c(c1)cc(C(=O)N[C@H](C(=O)N1CCC(C(=O)O)CC1)C(C)C)n2C	4	-8	65*	-3	120*	99*
CCc1ncc(CN2CCCC(C(=O)Nc3ccc(-c4cscn4)cc3)C2)cn1 (configuration not stated)	1	6	3	0	.	.
Cc1cc(C)nc(SCc2nc3nc(C)cc(C)n3c2Br)n1	-2	5	30*	-4	36*	22*
N#Cc1nc(COc2ccccc2)oc1N1CCN(Cc2ccccc2)CC1	6	1	-8	-1	.	.
Nc1ccc2ccccc2c1	.	.	28*	4	40*	34*
COc1cc(/C=N/NC(=O)c2ccncc2)ccc1O	-1	3	-1	23	.	.
SMILES	Mtb UGM inh	Rv3671c protease	FBA Mtb inh	GDH-TPI counter-1	Mtb FBA confirm	GDH-TPI counter-2
Cc1cscc1-c1nc(NCC2CC2)nc2ccsc12	.	.	37*	5	127*	100*
COc1ccc(C2Nc3ccccc3C(=O)N2C2CCCCC2)cc1 (configuration not stated)	-1	-1	85*	1	1	0
Nc1nonc1-n1nnc(C(=O)N/N=C/c2cccc(Cl)c2)c1-c1cccs1	-2	-11	1	12	.	.
N#Cc1c(-c2cccc(Cl)c2)[nH]c(=S)[nH]c1=O	0	0	1	15	.	.
Cc1csc(SCC(=O)NC2CCS(=O)(=O)C2)n1 (configuration not stated)	0	-4	4	12	.	.
O=c1cc(-c2ccccc2)oc2ccc(Br)cc12	3	-2	4	10	.	.
COc1ccc(/C=N/c2oc(-c3ccccc3)cc2C#N)cc1OC	0	0	48*	2	28*	25*
CN(CCOc1ccc(Br)cc1)C(=O)CNC(=O)c1ccc2ccccc2c1	3	-21	-5	4	.	.
CCCCc1cc(=O)oc2cc(C)cc(OC(C)C(=O)NC(Cc3c[nH]c4ccc(O)cc34)C(=O)O)c12 (configuration not stated)	1	-2	37*	16	132*	102*
Cc1nn2c(C(F)(F)F)cc(-c3ccc(Cl)cc3)nc2c1C(=O)N1CCOCC1	1	-4	5	13	.	.
COc1ccc(C(=O)NC(=O)COC(=O)C2CC2C)cc1 (configuration not stated)	3	-3	1	-4	.	.
c1ccc2c(c1)COc1c3ncccc3nn1-2	.	.	33*	23	37*	32*
COc1cc2cc(C(=O)N[C@@H](Cc3ccccc3)C(=O)O)n(C)c2c(OC)c1OC	3	6	15	10	.	.
Cc1cc(-c2ccccc2)nc2oc(C(=O)NN)c(N)c12	1	7	39*	9	55*	44*
Cc1ccc2oc(C(=O)NCCCN3CCOCC3)c(C)c2c1	-1	3	15	-2	.	.
O=C(NNC(=O)C1C2CCCCC21)c1coc(=O)c(Br)c1 (configuration not stated)	-3	13	54*	15	86*	50*
Clc1ccccc1OCCCOc1cccc2cccnc12	1	-7	3	4	.	.
COc1ccc(-c2ccc(CCC(=O)O)n2C(C)C)cc1	-2	-8	32*	13	163*	114*
O=C1c2ccccc2S(=O)(=O)N1CCS(=O)(=O)c1ccc(F)cc1	0	0	0	1	.	.
COC(=O)CSc1nc(-c2cccs2)ccc1C#N	-4	3	71*	-4	+	+
COc1cc(Cn2c(N)c(C#N)c3nc4ccccc4nc32)cc(OC)c1	1	-6	109*	17	+	173*
COC(=O)c1ccc(C(=O)OC)c(NS(=O)(=O)c2ccc(NC(C)=O)cc2)c1	-3	-5	34*	4	71*	62*
